Compound activity as filed in PubChem BioAssay.
The list is not random: actives were taken first. Their share in the collection is about 3.3%.
Jurkat NFkB inh = inhibitors of the PMA/ionomycin-induced NF-kB reporter in Jurkat cells; PMA/ionomycin-induced NF-kB luciferase reporter, luminescence; inhibition, % at 4 µM; 330,000 tested, 0.53% active; in the data active means inhibition above about 50%
Gli-Sufu block = Gli-Sufu pathway antagonism; inhibition, % at 5 µM; 340,000 tested, 0.74% active; Sufu-KO-LIGHT fibroblasts, Gli luciferase reporter luminescence;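 active means inhibition above about 55%, limit read from the data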;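 further: 0% = DMSO-treated cells and 100% = wells with medium but no cells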
SMARCA2 act = activators of SMARCA2 function; MG213 cells, MMTV-luciferase reporter, dexamethasone, overnight; activation, % at 9.1 µM; 370,000 tested, 1% active; in the data active means activation above about 7.8%;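 further: 0% = vehicle wells and 100% = reference activator wells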
697 NFkB inh = inhibitors of the PMA/ionomycin-induced NF-kB reporter in 697 B cells. 697 B-cell NF-kB luciferase reporter, 16 h. inhibition, % at 4 µM. 330,000 tested, 0.33% active; in the data active means inhibition above about 35%
esBAF inh = SWI/SNF esBAF complex inhibition; mouse ES cells, Bmi1-luciferase knock-in reporter, 24 h; 100% = twice the neutral-well signal; reporter increase, % at 12.5 µM; 350,000 tested, 2% active; AID 602393; in the data active means activation above about 40%;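 further: 0% = median of the plate's neutral control wells and 100% = double that signal; a rise in the Bmi1 reporter signal indicates esBAF inhibition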
The depositor's hits bear a star; ? = inconclusive; nt = not tested or not shown.

SMILES	Jurkat NFkB inh	Gli-Sufu block	SMARCA2 act	697 NFkB inh	esBAF inh
COc1cccc(N(CC(=O)Nc2ccccc2C)S(C)(=O)=O)c1	3.4	3.2	-3.5	-0.9	6.7
O=C(O)CSCC(=O)Nc1ccc(-c2nc3ccccc3s2)cc1	-22.7	-10.8	1.8	-64.4	nt
O=C(C[C@@H]1CC[C@H]2[C@@H](COC[C@H](O)CN2C(=O)c2ccncc2)O1)NCc1ccc(-c2ccccc2)cc1	nt	nt	nt	nt	-0.8
Cc1ccccc1N=Nc1c(N)[nH]n(-c2ccccc2)c1=O	nt	nt	-1.0	nt	nt
CN1CCc2c(sc(NC(=O)c3ccco3)c2C(N)=O)C1	8.7	-4.7	8.0*	-37.1	-0.8
O=C1NC2(CCCCC2)C(=O)N1/N=C/c1ccccc1Br	-17.9	-51.7	1.9	-11.2	49.2*
CCN(CC)CCC=C(c1cccs1)c1cccs1	nt	18.9	7.9*	nt	-1.4
Cc1ccc(C(=O)NC(=S)Nc2cccc3nsnc23)cc1	-23.2	16.1	3.3	-68.3	62.6*
O=C(Nc1ccc2c(c1)OCO2)c1cc(Cl)ccn1	-140.3	-76.7	3.9	-134.3	44.3*
C[C@H]1CN([C@@H](C)CO)C(=O)Cc2cc(NC(=O)Nc3ccc(F)cc3)ccc2O[C@H]1CN(C)S(=O)(=O)c1ccc(Cl)cc1	nt	nt	nt	nt	8.6
C/C(CCc1oc2ccc(Cl)cc2c1-c1ccc(C)o1)=N\O	-1.3	-15.1	-4.9	-9.8	-7.7
CO[C@H]1CN(C)C(=O)c2ccc(NC(=O)Nc3ccc4c(c3)OCO4)cc2OC[C@@H](C)NC[C@@H]1C	nt	nt	nt	nt	56.4*
CC(=O)N1CCN(C(=O)CN2C(=O)NC(C)(c3ccc4ccccc4c3)C2=O)CC1 (stereo not drawn)	-1.5	-0.7	-1.1	9.7	2.0
O=C(Nc1ccc(N2CCOCC2)c(Cl)c1)c1ccc(Br)o1	-115.3	-84.2	3.7	-90.7	60.4*
C[C@@H]1CN([C@@H](C)CO)C(=O)c2cccc(NS(C)(=O)=O)c2O[C@H]1CN(C)CC1CC1	nt	nt	nt	nt	4.7
NC(=O)c1ccc(N2CCCCCC2)c([N+](=O)[O-])c1	8.4	17.9	1.6	9.2	nt
CC(C)(C)NC(=O)CSc1nnc(-c2ccncc2)n1Cc1ccccc1	-0.2	0.6	2.3	-11.4	-6.2
Brc1ccc2nc(-c3cccs3)c(NCC3CCCO3)n2c1 (stereo not drawn)	-59.9	-26.1	0.8	-60.3	60.4*
CCn1c(N)nc2ccccc21	-16.7	3.0	0.8	10.9	52.7*
C[C@H]1CCCCO[C@@H](CN(C)C(=O)Nc2ccccc2)[C@@H](C)CN([C@@H](C)CO)C(=O)c2cc(NC(=O)Nc3ccc4c(c3)OCO4)ccc2O1	nt	nt	nt	nt	44.1*
O=C(NCC1CCCO1)C(c1cccnc1)N(C(=O)Cc1cccs1)c1ccccc1 (stereo not drawn)	-46.1	4.8	4.2	-0.6	69.3*
CCOC(=O)C1=C(C)NC2=C(C(=O)c3ccccc32)C1c1ccc(O)cc1 (stereo not drawn)	4.3	7.3	-1.4	-8.8	nt
CCCCN(CC)CCNC(=O)c1cc2c(=O)n(CC)c3ccccc3c2s1	-28.6	31.0	4.1	1.5	-9.9
CCN1/C(=C/c2sc(-c3ccccc3C)c[n+]2C)Sc2ccccc21	nt	90.2*	-11.8	nt	nt
CO[C@H]1CN(C)C(=O)c2cc(NC(=O)Nc3cccc(F)c3)ccc2OC[C@@H](C)NC[C@H]1C	nt	nt	nt	nt	4.0
SMILES	Jurkat NFkB inh	Gli-Sufu block	SMARCA2 act	697 NFkB inh	esBAF inh
Cc1ccc(OCC(O)CN2CCN(Cc3ccc4c(c3)OCO4)CC2)c(C)c1 (stereo not drawn)	1.5	0.5	-3.1	-3.9	-2.3
COc1ccc(C(=O)/C=C/c2ccccc2)c(OC)c1	-22.1	-43.7	5.5	-27.7	86.0*
Clc1ccc(-c2nc3ccc(Br)cn3c2Cc2cccc(Cl)c2)cc1	nt	nt	2.9	nt	?
COc1ccc(/C=N/N2CCOCC2)cc1COc1ccc(Cl)cc1	14.4	-23.1	7.9*	10.3	nt
CCN(CC)S(=O)(=O)c1cc(C(=O)N=c2sccn2C)ccc1OC	-2.8	1.1	-2.3	24.5	0.3
CN1CCc2cc3c(c4c2[C@H]1[C@H](O)c1ccccc1-4)OCO3	-13.5	13.9	9.3*	-10.3	3.8
CCNC(=S)N1CCC(Cc2ccccc2)CC1	0.6	26.6	-1.2	1.1	-2.8
COc1ccccc1-c1cc2ccccc2[nH]1	-53.7	-11.7	1.1	-55.7	74.1*
COc1ccc(-c2coc3cc(O)cc(O)c3c2=O)cc1OC	-22.9	-9.3	2.3	-31.0	53.6*
Cc1csc2ncnc(N3CCN(S(=O)(=O)c4cccc(C(F)(F)F)c4)CC3)c12	4.9	67.7*	-3.0	-45.8	-24.3
COCC(=O)N(C)C[C@@H]1Oc2ncc(C#CC3(O)CCCC3)cc2C(=O)N([C@H](C)CO)C[C@H]1C	nt	nt	nt	nt	2.5
CCCN1C[C@@H](C)[C@H](OC)CN(C)C(=O)c2ccc(NC(=O)c3ccccc3F)cc2OC[C@@H]1C	nt	nt	nt	nt	-0.2
O=C(Nc1ccc(NC(=O)c2ccc(Cl)cc2Cl)cc1)c1cccs1	-16.1	-3.9	-0.7	24.1	4.4
Cc1ccc2cc(C#N)c(SCC(=O)N3CCCC3)nc2c1	-44.3	-11.2	2.0	-15.5	9.3
C[C@H](CO)N1C[C@H](C)[C@H](CN(C)Cc2ccc(C(=O)O)cc2)OCCCC[C@H](C)Oc2ccc(NS(=O)(=O)c3cccs3)cc2C1=O	nt	nt	nt	nt	-4.5
Cc1noc(C)c1NC(=O)N(C)C[C@@H]1OCCCC[C@@H](C)Oc2ccc(NS(=O)(=O)c3c(C)noc3C)cc2C(=O)N([C@H](C)CO)C[C@@H]1C	nt	nt	nt	nt	-2.6
C[C@H]1CN([C@@H](C)CO)C(=O)Cc2cc(NC(=O)Cn3cnnn3)ccc2O[C@H]1CN(C)Cc1ccc(Oc2ccccc2)cc1	nt	nt	nt	nt	-2.5
COCCn1c(SCC(=O)Nc2ccc3c(c2)OCCO3)nc2c(c1=O)SC(C)C2 (stereo not drawn)	-45.5	-17.4	-0.8	-50.2	47.0*
COc1ccc(S(=O)(=O)N(C)C[C@H]2OCCCC[C@@H](C)Oc3ccc(NS(=O)(=O)c4cn(C)cn4)cc3C(=O)N([C@@H](C)CO)C[C@H]2C)cc1	nt	nt	nt	nt	18.4
COc1ccc(OCC(=O)N2CCc3ccccc32)c([N+](=O)[O-])c1	nt	nt	7.6	nt	54.0*
COc1ccc(CN(C)C[C@@H]2OCCCC[C@H](C)Oc3ccc(NS(=O)(=O)c4cn(C)cn4)cc3C(=O)N([C@H](C)CO)C[C@H]2C)cc1	nt	nt	nt	nt	-0.2
CNC(=S)N/N=C/c1ccc(C(C)C)cc1	-41.1	-30.3	2.8	-47.8	58.6*
O=c1oc(-c2cccs2)nc2scc(-c3cccs3)c12	-44.0	7.6	1.2	-57.1	63.5*
CCOc1ccc2nc(NC(=O)NC3CCCCC3)sc2c1	-53.7	-28.2	-2.1	-22.5	34.2*
CSc1cccc(NC(=O)c2sc3nc4n(c(=O)c3c2C)CCC4)c1	-77.3	-38.6	2.8	-64.5	53.7*
